An excerpt weighted towards active compounds, which were near 2.2% of everything screened.
CRFR2-BP antag = CRF-BP/CRF-R2 complex antagonism. HEK293 CRF-R2/CRF-BP, CRF-induced calcium fluorescence. inhibition, % at 11.8 µM. 350,000 compounds, 0.59% hits;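 active = inhibition of the ligand-induced calcium signal above about 50% at the single tested concentration, limit read from the data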
RTF Ca sens act = cardiac RTF calcium sensitization | P19429+P45379 | IANBD-labeled TnC RTF fluorescence at EC20 calcium; 0% EC20 calcium, 100% full calcium | activation, % at 7.2 µM | 340,000 compounds, 0.24% hits;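 active = activation above the mean over all tested compounds plus 3 SD, cut at about 30% in these data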;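 note: rise in fluorescence read as greater calcium sensitivity of cardiac thin filaments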
Cardiac RTF inh = cardiac RTF calcium desensitization; 340,000 compounds, 0.12% hits; P19429+P45379; inhibition, % at 7.15 µM; IANBD-labeled cardiac RTF, Ca2+ fluorescence;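 active = inhibition above the mean inhibition of all tested compounds plus 3 SD, cut at about 17% in these data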;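 note: assay run at fixed EC70 calcium of 1.6 mM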
Myeloid diff 2 = compounds promoting myeloid differentiation; ER-HoxA9 myeloid progenitors, lysozyme-GFP differentiation, flow cytometry; calls only at 10 µM; 360,000 compounds, 1% hits; AID 624256;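 active = normalized GFP-positive differentiation at or above the plate's own cutoff, the solvent-only control mean plus 3 SD; inconclusive = no clear call, values can overlap the other calls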;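 note: cells exposed to compound for four days before flow analysis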
CRFR2-BP ag = agonists of human CRF-binding protein/CRF-R2 receptor complex; HEK293 CRF-R2/CRF-BP, calcium dye fluorescence (FLIPR); percent of saturating CRF peptide response; AID 588473; 350,000 compounds, 0.46% hits; activation, % at 13.2 µM;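 active = activation of at least 50%, plus an integration ratio under a set limit after plate pattern correction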;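 note: plate controls were neutral control wells without compound for no effect and CRF at EC100 for full effect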
* = called active by the depositor; i = inactive; ? = inconclusive; . = not tested or not shown; + = active, no number; ! = repeats disagree.

SMILES	CRFR2-BP antag	RTF Ca sens act	Cardiac RTF inh	Myeloid diff 2	CRFR2-BP ag
O=C(NC1CCCCC1)C(c1ccnc2ccccc12)N1CCc2ccccc2C1 (stereo not drawn)	.	.	.	i	.
CCCCNc1c(-c2ccc(SC(C)CC)cc2)nc2cnccn12 (stereo not drawn)	-14	-3	-12	+	19
N#Cc1c(-c2ccc(Cl)cc2)cc(-c2ccccc2)nc1SCC(=O)O	38	-2	1	i	-3
C=CCn1cccc(C(=O)Nc2ccc(OC)c(Cl)c2)c1=O	-1	32*	-8	i	-1
CCN1C[C@@H]2[C@@H]3C(=O)N(C)C(=O)[C@@H]3[C@](CC)(C(=O)OC)N2C1=NCc1ccccc1	8	0	-4	i	-1
CC(COc1ccccc1)N1CCC(CO)(Cc2ccccc2)CC1 (stereo not drawn)	3	2	-6	i	-2
CCN(c1nc(N)c(C(=O)N=C(N)N)nc1Cl)C(C)C	-13	2	9	i	-1
C=C(C)COc1ccc(-c2[nH]ncc2Oc2ccccc2OC)c(O)c1	51*	4	-4	i	-5
C[C@]12CCC3C(CC[C@H]4CC(O)CC[C@]34C)C1CC/C2=N/NC(=O)c1ccncc1 (stereo partly drawn)	10	-6	-8	+	-1
CC(C)(C)C(=O)NCc1ccc(C(=O)CSc2nnc3n2CCCCC3)s1	-4	.	.	i	2
CC(=O)Nc1ccc(NC(=O)c2nc(S(=O)(=O)Cc3cccc(C)c3)ncc2Cl)cc1	73*	5	-13	?	-1
Cc1cn([C@H]2C[C@H](N=[N+]=[N-])[C@@H](CO)O2)c(=O)[nH]c1=O	-25	6	7	+	0
C(=C\c1ccc2ccccc2n1)/c1ccccc1	7	-9	2	i	-1
CC(=O)N1CCN(c2ccc(N)cc2)CC1	2	-6	6	i	-2
Cn1c(=O)c(N)c2c3c(c(Br)ccc31)C(=O)c1ccccc1-2	-56	+	i	i	89*
Cc1cc(C)c(C)c(S(=O)(=O)Nc2ccccc2C(=O)O)c1C	85*	-2	0	i	0
Cc1c(C(=O)O)sc(S(=O)(=O)N2CCN(C(=O)Cc3ccc(F)cc3)CC2)c1C(=O)O	52*	1	7	i	-1
N#Cc1c(C(F)(F)F)cc(-c2ccc(Cl)cc2)[nH]c1=O	63*	0	1	i	-1
Cc1ccc(NC(=O)NC(=O)N(C(C)C)S(=O)(=O)c2ccc(C)cc2)cc1	8	-3	9	i	1
COc1ccc(S(=O)(=O)N2CCN(C(c3ccccc3)c3ccccc3)CC2)cc1NC(C)=O	1	-1	-11	i	1
COc1ccc(NC(=O)CS(=O)(=O)c2cn(CC(=O)N3CCOCC3)c3ccccc23)cc1	-7	-2	-19	i	-1
CSCC[C@H](NC(=O)Cc1c(C)c2cc3c4c(oc3cc2oc1=O)CCCC4)C(=O)O	7	-5	-3	i	-3
COC(=O)[C@@]12C[C@@H](CC(=O)NCC3CCCCC3)C(=O)N(Cc3ccc4c(c3)OCO4)C1=CCC(C)(C)C2	.	.	.	i	.
COc1ccccc1C(=O)NNC(=O)c1cccc(C)c1	26	2	0	i	3
O=c1[nH]c(=O)n(-c2ccc(F)cc2)c2c1C(C(F)(F)F)(C(F)(F)F)N=C(c1ccc(F)cc1)N2	67*	0	-19	i	30
SMILES	CRFR2-BP antag	RTF Ca sens act	Cardiac RTF inh	Myeloid diff 2	CRFR2-BP ag
CC1(C)CC(=O)c2c(O)cc(OCC(=O)Nc3ccc(CCO)cc3)cc2O1	1	-1	-10	i	-2
O=C(O)c1cc(=S)nc[nH]1	-5	-4	9	i	0
COc1ccc(S(=O)(=O)N(CC(C)C)C2CCS(=O)(=O)C2)cc1OC (stereo not drawn)	71*	21	-8	i	0
O=C(O)C(Cc1ccc(Cl)cc1)Sc1nc2ccccc2[nH]1 (stereo not drawn)	-6	-2	2	i	3
CC(=O)N(c1ccccc1)C(C(=O)c1ccccc1)c1ccccc1 (stereo not drawn)	10	-11	1	i	1
COc1ccc(OC)c(/C=C/c2nc3ccccc3[nH]c2=O)c1	-71	72*	-103	i	42
CC[C@]12C(=O)N(C)C[C@H]([C@@H]3C(=O)N(Cc4ccccc4)C(=O)[C@@H]31)N2C(=O)c1ccccc1	-6	-11	3	+	0
C/C(=N\NC(=O)C(C)Oc1ccc([N+](=O)[O-])cc1)c1ccccn1 (stereo not drawn)	55*	-4	-4	?	0
COc1ccc(/C=C/C(=O)NCc2cn(C)nc2C)cc1COc1ccc(Cl)cc1Br	92*	-3	0	i	9
CN(CC(=O)Nc1ccc(F)cc1)C(=O)c1ccc(N2C(=O)CCC2=O)cc1	5	-4	-8	i	-1
N#C/C(=C/c1ccc(N2CCOCC2)o1)c1ccc(Br)cc1	-23	23	-47	+	16
CC(C)(C)n1nnnc1C(c1cc2ccccc2o1)N1CCOCC1 (stereo not drawn)	.	.	.	i	.
COc1ccc([C@@H]2C[C@H]3[C@@H](CN2S(=O)(=O)c2ccccc2)C(=O)C[C@@H](c2ccc(OC)cc2)N3S(=O)(=O)c2ccccc2)cc1	.	.	.	i	.
CCn1cc(C(=O)NCCCN(CC(C)C)CC(C)C)c(=O)c2cc(S(=O)(=O)N(C)C3CCCCC3)ccc21	-65	1	-6	i	76*
CN(C)c1ccc(C=C2C(=O)OC(C)(C)OC2=O)cc1	52*	-3	0	i	1
CC1(C(=O)NS(=O)(=O)c2cccc(Cl)c2)CCN1C(=O)c1ccccc1 (stereo not drawn)	.	.	.	i	.
Cn1c(C(=O)NCCc2ccccc2)cc(=O)n(C)c1=O	71*	5	-4	i	2
O=c1[nH]c(O)c(C=Nc2ccc(Cl)cc2Cl)c(=O)[nH]1	-14	-2	2	i	0
C#CCN(Cc1ccco1)C(=O)c1ccc(OC2CCN(Cc3ccccn3)CC2)cc1	-9	-5	3	i	0
O=C1CCCC2=C1C(c1ccco1)Nc1ccc3ccccc3c12 (stereo not drawn)	-7	-3	9	+	3
CC(C)Cc1csc(NC(=O)c2ccc(F)cc2)c1C(=O)O	69*	9	-4	i	3
Cc1cccc(C)c1OCC(=O)Nc1oc(-c2ccccc2)c(-c2ccccc2)c1C#N	107*	-1	-7	i	0
CCN(Cc1ccccc1)C(c1cccc(C#N)c1)c1nnnn1C(C)(C)C (stereo not drawn)	89*	4	-8	i	-1
CC(=O)NC(Cc1cccc(F)c1)C(=O)NC1CCN(c2nnnn2-c2ccccc2)CC1 (stereo not drawn)	-2	-2	7	i	-1

High-throughput results as filed in PubChem.
